Bioassay records as filed in PubChem BioAssay.
GPR32 ag: agonists of human resolvin D1 receptor DRV1 (GPR32); O75388; CHO-K1 GPR32 beta-arrestin PathHunter luminescence, 90 min; zero percent set by DMSO-only wells; activation, % at 76.9 µM; 2.5% of 48,000 active; AID 1346428;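 active = activation of at least 60% and not above a set upper limit, about 1 call in 100 departs from these limits; inconclusive = activation of 40% to 60%, or above that upper limit; inactive = activation under 40%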; also: 0% is about no effect
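Using DMSO wells as EC0, agonist-induced signal was taken as chemiluminescence from beta-Gal reconstituted upon beta-arrestin recruitment to GPR32 in CHO-K1 cells after 90 min compound treatment.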
OvCa metastasis: ovarian cancer metastasis inhibition, 3D TME model; SKOV3ip1-GFP adhesion/invasion on 3D omental model, fluorescence; Potency, µM (titrated, usually from 45.8 µM), for inactives: top-dose activity change, negative = inhibition, hits mostly inhibitors; 0.1% of 46,000 active; AID 1963576;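 also: potency is read from the fitted curve at half-maximal effect; plate controls were DMSO wells for no effect and tomatine positive control wells for full effect; nearly all actives have a fitted effect of over 65% in size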
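A 3D layer of primary human omental fibroblasts, mesothelial cells, fibronectin and collagen I, grown 48 hr, received SKOV3ip1-GFP cells in serum-free medium plus compounds at 0.36-46 umol/L. After 2 hr RT and 16 hr 37 C, fixed adherent GFP cells were counted; normalized to DMSO and tomatine.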
NTMT1 inhibitor: inhibitors of human N-terminal methyltransferase NTMT1 | NTMT1 MTase-Glo SAH luminescence, purified enzyme | Potency, µM (series often up to 114 µM), for the others: at the top dose activity change, negative = inhibition, hits mostly inhibitors | 2.5% of 59,000 active;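 also: potency is read from the fitted curve at half-maximal effect; plate controls were DMSO vehicle for no effect and no enzyme for full effect; nearly all actives have a fitted effect of over 65% in size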
FH mod: Identification of activators of human fumarate hydratase by quantitative high-throughput screening; Fumarate hydratase, mitochondrial (Homo sapiens), P07954; FH coupled MDH/diaphorase resazurin fluorescence, 15 min; Potency, µM (series often up to 79.9 µM), inactives show at the top dose activity change, negative = inhibition, actives largely listed as inhibitors; 0.22% of 54,000 active; also: potency is read from the fitted curve at half-maximal effect; % is scaled to controls: 0 for no effect and ±100 for the full control effect; the screen sought activators but most active calls are inhibition curves; nearly all actives have a fitted effect of over 45% in size
Target sequence (P07954 whole entry, looked up): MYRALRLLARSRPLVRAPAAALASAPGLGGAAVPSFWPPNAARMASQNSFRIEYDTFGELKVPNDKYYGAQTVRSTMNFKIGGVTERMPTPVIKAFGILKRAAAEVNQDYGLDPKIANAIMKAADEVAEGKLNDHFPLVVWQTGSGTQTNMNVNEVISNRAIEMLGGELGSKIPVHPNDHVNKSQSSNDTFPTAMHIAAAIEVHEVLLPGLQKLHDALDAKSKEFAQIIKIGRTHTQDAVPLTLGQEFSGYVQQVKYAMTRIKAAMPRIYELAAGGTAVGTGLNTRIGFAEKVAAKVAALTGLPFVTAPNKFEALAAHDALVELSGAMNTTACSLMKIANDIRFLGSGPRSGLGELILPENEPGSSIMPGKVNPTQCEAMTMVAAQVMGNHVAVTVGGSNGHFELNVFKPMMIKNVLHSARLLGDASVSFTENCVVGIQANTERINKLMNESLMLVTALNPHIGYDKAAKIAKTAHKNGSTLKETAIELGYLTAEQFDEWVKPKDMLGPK
* hit, by the source's call; i = inactive; ? = inconclusive; . = no result given; ! = not active in a repeat; [ ] = dose if it differs, or a comment. Sampled rows, rich in hits. Any-hit rate of the full collection: about 3.9%. Unless noted, calls follow the shape of the dose curve; as a rule, active = well fitted curve in the direction sought with a large enough effect; inconclusive = small, poorly fitted or top-dose-only effect, or another doubt; inactive = no such curve, though single readings can be large; an effect the other way counts as inactive or inconclusive.

SMILES	GPR32 ag	OvCa metastasis	NTMT1 inhibitor	FH mod
COC(=O)C1=CO[C@@H](O[C@@H]2O[C@H](CO)[C@@H](O)[C@H](O)[C@H]2O)[C@@H]2[C@@](C)(O)[C@@H](O)C[C@]12O	.	.	7%[29.8 µM]	4%[53.3 µM]
CCOC(=O)c1nn(-c2ccccc2)c(=O)c2c(N)scc12	.	.	50µM*	.
O=C(O)CN(CCN(CC(=O)O)CC(=O)O)CCN(CC(=O)O)CC(=O)O	70*!	.	61%[29.8 µM]	-8%[53.3 µM]
CN1CCc2c(c3ccccc3n2Cc2ccc(C(=O)NO)cc2)C1	.	-10%	14%	4%
O=C1c2ccccc2CCc2ccccc21	11	.	10%[57.5 µM]	-2%[53.3 µM]
O=C(Nc1ncc(Cc2ccc(C(F)(F)F)cc2)s1)c1ccc(-c2ccccc2[N+](=O)[O-])o1	.	.	17%	.
CCCN1C(=O)c2[nH]nc(-c3ccc(F)cc3)c2C1c1ccccn1 (configuration not stated)	-25	-1%	?	?
COc1ccccc1C(=O)N1CCc2cc(-c3nc(NC(=O)Cc4ccc5c(c4)OCO5)sc3C)ccc21	.	.	-3%	.
N#CC(c1ccnc(OCc2ccc(CN3CCOCC3)cc2)n1)c1nc2ccccc2s1 (configuration not stated)	.	.	1%[57.5 µM]	6%
CC(C)(O)C1OC1C1=CC(=O)C2(C)OC2C1O (configuration not stated)	.	.	5%[57.5 µM]	1%
Cc1ccccc1Nc1nn2c(=O)c3ccc(C(=O)NCc4cccs4)cc3nc2s1	-7	i	-1%	-7%
COc1ccc(Cl)c(Nc2nc3ccccc3nc2NS(=O)(=O)c2cccc(NC(=O)C(C)(C)N)c2)c1	.	.	?	-27%
O=S(=O)(Nc1ccc(Br)cc1)c1ccc2nc(-c3ccccc3)[nH]c2c1	?	i	-9%	-24%
CCCc1nc(C)c2c(=O)[nH]c(-c3cc(S(=O)(=O)N4CCN(CC)CC4)ccc3OCC)nn12	12	?	14µM*!	-2%[53.3 µM]
COc1ccc(S(=O)(=O)Nc2ccc3oc4c(c3c2)C(=O)CC(C)(C)C4)cc1	64*	i	4%	-17%
COc1cc2ncnc(Oc3ccc(CC(=O)Nc4cnn(C(C)C)c4)cc3)c2cc1OC	.	.	-8%	1%
Cc1cc(C)n2ncc(C(=O)NCc3ccco3)c2n1	.	.	-2%	.
Cc1cc(=O)c2c(O)c3c(O)cc(=O)c4c3c3c(cc(O)c1c23)C(C)(C)C=4O	12	-3%	3.5µM*!	-2%[53.3 µM]
CNC[C@H](O)c1ccc(O)c(O)c1	-2	5%[92.2 µM]	55µM*!	-1%[53.3 µM]
COc1ccc(-n2c(SCC(=O)N3CCCc4ccccc43)nc3c([nH]c4ccccc43)c2=O)cc1	35	i	2%	4%
COc1cc2c(c(O)c1OC/C=C(\C)CC/C=C(/C)CCC=C(C)C)CN(C(CCC(=O)O)C(=O)O)C2=O (configuration not stated)	.	.	-1%[29.8 µM]	-12%[53.3 µM]
Nc1c(S(=O)(=O)O)cc(Nc2ccc(Nc3nc(Cl)nc(Nc4ccc(S(=O)(=O)O)cc4)n3)c(S(=O)(=O)O)c2)c2c1C(=O)c1ccccc1C2=O	-55	.	.	5µM*
CO[C@H]1C=C2C(CC[C@H](O[C@@H]3O[C@H](CO)[C@@H](O)[C@@H](O)[C@H]3O)C2(C)C)[C@]2(C)CC[C@]3(C)C([C@H](C)C(O)C(C=C(C)C)O[C@@H]4O[C@H](CO)[C@@H](O)[C@@H](O)[C@H]4O)CC[C@@]3(C)C12 (some centres not stated)	.	.	9%[12.6 µM]	11%[20.6 µM]
COc1ccc(Nc2c3c(nc4nncn24)CCC3)cc1OC	93*	i	13%	2%
CC(C)(C)CC(C)(C)c1ccc(OCC(=O)Nc2ccc(S(=O)(=O)Nc3ncccn3)cc2)cc1	-3	2%	-1%	-4%
SMILES	GPR32 ag	OvCa metastasis	NTMT1 inhibitor	FH mod
Cc1ccccc1-c1ncnn1-c1sc2c(c1C#N)CCCCC2	106*	-5%	?	-19%
Cc1ccc(Cl)cc1NS(=O)(=O)c1cc2c(cc1F)NC(=O)CC2	.	.	-8%	.
CNC(=O)c1c(I)c(NC(=O)CCCCC(=O)Nc2c(I)c(C(=O)O)c(I)c(C(=O)NC)c2I)c(I)c(C(=O)O)c1I	5	.	?	8%[53.3 µM]
COc1ccc(OCCn2c(NC(=O)c3ccc(OC)cc3)nc3ccccc32)cc1	63*	?	6%	-5%
CCOC(=O)C1CCN(S(=O)(=O)c2cc(-c3cc(C)no3)ccc2C)CC1	-16	-10%	-1%	-2%
COc1ccc(CCNC(=O)Cn2nc(C)c3c(C)n(-c4ccc(C)cc4)nc3c2=O)c(OC)c1	-3	-20%	45µM*	-14%
COc1ccc(NC(=O)C(OC(=O)CNC(=O)c2ccccc2)c2ccccc2)cc1Cl (configuration not stated)	.	.	0%[57.5 µM]	.
COc1ccc(C2Nc3ccccc3C(=O)N2CCc2ccc(Cl)cc2Cl)cc1COc1ccc(NC(C)=O)cc1 (configuration not stated)	.	.	27%	.
CC(C)c1ccc2oc3nc(N)c(C(=O)O)cc3c(=O)c2c1	104*	8%	32µM*	-10%[53.3 µM]
CN(C)c1ccc(C(CNS(=O)(=O)c2ccc(F)cc2)N2CCCC2)cc1 (configuration not stated)	-9	?	89µM*	-20%
c1ccc2c(c1)CCc1ccccc1N2	119*	.	?	?
CCN(CC)CCn1c(-c2ccccc2)nc2c(NCCO)nc(C)nc21	.	.	89µM*	.
Cc1c(F)ccc(C(=O)Nc2cc([N+](=O)[O-])ccc2N2CCN(C)CC2)c1Cl	.	.	?	6%
COc1cccc(-c2c(C)n(Cc3c(F)cccc3C(F)(F)F)c(=O)n(C[C@H](NCCCC(=O)O)c3ccccc3)c2=O)c1F	.	.	0%	.
Cc1ccc(Cn2c(C)c(CNCC(C)c3ccccc3)c(C(=O)O)c2C)cc1 (configuration not stated)	75*	15%	-2%	3%
O=C(O)c1ccc(O)c2ncc(-c3n[nH]nc3-c3ccccc3)cc12	.	.	9%	.
O=C(Nc1nc(-c2ccccc2)cs1)c1ccncc1NS(=O)(=O)c1cccc2cccnc12	.	.	50µM*	.
C=C1C(=O)O[C@@H]2[C@H]3C(C)=CC[C@@]34O[C@@]4(C)CC[C@@H]12	.	.	-18%	.
COc1ccc(CCNc2ncnc3c2cnn3-c2ccc(C)c(Cl)c2)cc1	?	5%	-13%	-15%
COc1ccc(Nc2nc(N)nc(CSc3nc4ccccc4s3)n2)cc1	?	i	-6%	?
COc1ccccc1-c1cc(C(F)(F)F)nc(S(=O)(=O)CCCC(=O)Nc2cc(OC)c(OC)c(OC)c2)n1	81*	0%	9%	0%
CC(=O)c1ccc(NC(=O)C2CCC(CNS(=O)(=O)c3cccs3)CC2)cc1 (configuration not stated)	108*	0%	17%	-22%
CCc1ccccc1N1C(=O)N(Cc2cccc(Cl)c2)c2ccccc2S1(=O)=O	-7	2%	89µM*	-14%
CCc1ccc(CCOc2ccc(CC3SC(=O)NC3=O)cc2)nc1 (configuration not stated)	28	-6%	32µM*!	18%[53.3 µM]
CC(CN1c2ccccc2Sc2ccccc21)N(C)C (configuration not stated)	108*!	.	?	?
CC(Oc1cc(-n2cnc3ccc(CN4CCN(C)CC4)cc32)sc1C(N)=O)c1ccccc1C(F)(F)F (configuration not stated)	.	.	-18%[57.5 µM]	-2%
